According to PubChem BioAssay AID620 (Sanford-Burnham Center for Chemical Genomics, 2007):
Hit rate of the full screen: of about 87,000 compounds, about 360 (0.41%) were called active. This is one part of a sample in which actives are shown more often than they occur. A number with no mark means an inactive call. Cut-off read from the data, not from the text of the source: active = cytotoxicity above about 50%; inactive = the rest.

Experiment: cytotoxicity in HT1080 fibrosarcoma cells, cell-based, fluorescence readout (AID 620);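 note: cells exposed to compound overnight then 4 h with Alamar Blue; 0% = vehicle DMSO and 100% = killing control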
Details: HT1080 viability, at 10 µM, stronger effect = higher value

| Compound | cytotoxicity |
| --- | --- |
| CCS(=O)(=O)n1nc(-c2ccc(Cl)cc2)nc1N | 0.1% |
| CC1CCCN(S(=O)(=O)c2ccc(NC(=O)CN3CCN(C)CC3)cc2)C1 (stereo unspecified) | -6.1% |
| COCc1[nH]nc2c1C(c1ccccc1Cl)C(C#N)=C(N)O2 (stereo unspecified) | -4.4% |
| CCN(CC)S(=O)(=O)c1cccc(-c2nnc(SCC(=O)NC3CCCC3)n2N)c1 | -9.2% |
| CCCN(C(=O)Cn1ncc2c(=O)oc3ccccc3c21)c1cccc(C)c1 | -2.3% |
| Cc1[nH]nc(SCC(=O)N2CCC(C)CC2)c1[N+](=O)[O-] | 0.7% |
| CC1CCCCN1C(=O)CSc1ccc(-c2ccc(F)cc2)nn1 (stereo unspecified) | -10.9% |
| COCCNC(=O)CN(Cc1ccc2c(c1)OCO2)C(=O)CCC(=O)Nc1nccs1 | -8.1% |
| CC(=O)OC(Cn1ccnc1)c1ccccc1 (stereo unspecified) | 7.8% |
| c1ccc(-n2nnnc2SCCCSc2nc3ccccc3s2)cc1 | 5.7% |
| Fc1ccc(Br)cc1C1C=C(c2ccc(Br)cc2)Nc2ncnn21 (stereo unspecified) | -11.5% |
| CCOC(=O)CNC(=O)C(Cc1ccccc1)NS(=O)(=O)c1ccc2c(c1)CCC(=O)N2 (stereo unspecified) | 0.8% |
| O=S(=O)(c1ccc(N2CCC(c3ccc(Cl)cc3)=N2)cc1)N(CCO)CCO | -11.6% |
| CCOC(=O)CNc1c(-c2ccccc2)nc2ccc(Cl)cn12 | 24.2% |
| CCN(CC)c1nc(N)nc(NS(=O)(=O)c2ccc(Cl)cc2)n1 | 51.4% (active) |
| CCOC(=O)c1[nH]c(C)c(C(=O)OCC(=O)N2CCc3ccccc32)c1C | 6.7% |
| Cc1nnc(SCCn2c(N3CCN(C)CC3)nc3c2c(=O)n(C)c(=O)n3C)s1 | -3.5% |
| CCOc1ccc2nc(NCCO)[nH]c2c1 | -12% |
| COc1cc(C2=NOC(C(=O)NCc3ccc(F)cc3)C2)cc(OC)c1OC (stereo unspecified) | 64.5% (active) |
| Fc1ccc(-c2cc3nc4c(c(N5CCOCC5)n3n2)CCCC4)cc1 | -15.8% |
| c1ccc(-c2nc3ccccc3nc2N2CCOCC2)cc1 | 19.1% |
| COC(=O)Cn1nc(-c2ccccc2)c2ccccc2c1=O | 5.9% |
| O=C(Cc1cn2ccsc2n1)OCc1nc2ccccc2s1 | -1.1% |
| COC(=O)CCS(=O)(=O)c1nc(-c2ccccc2)cc(C(F)(F)F)n1 | 2.4% |

| Compound | cytotoxicity |
| --- | --- |
| NS(=O)(=O)c1ccc(CCNc2nc(CN3CCCCC3)nc3sc4c(c23)CCC4)cc1 | 28.3% |
| Cn1c(SCC(=O)N2CCCc3ccccc32)nnc1-c1c[nH]c2ccccc12 | 2.9% |
| CCOC(=O)N1CCN(C(=O)c2cc(-c3ccc(OCC)cc3)nc3ccccc23)CC1 | 54.9% (active) |
| CC(C)C1N(c2ccccc2)C(N)=C(C#N)C1(C#N)C#N (stereo unspecified) | -5.5% |
| CSc1cc(-c2ccccc2)n(Cc2ccc(Cl)cc2Cl)c(=O)c1C#N | -9.5% |
| CC(=O)c1cccc(OCC(=O)c2cc(C)n(-c3cc(C)on3)c2C)c1 | 63.5% (active) |
| CSc1nc(NCC(C)C)nc(N2CCOCC2)n1 | 1% |
| CCOC(=O)/C(=C\c1cccnc1)C(=O)c1cc(C(C)=O)c(Nc2ccccc2)s1 | 75.6% (active) |
| COC(=O)c1ccccc1S(=O)(=O)C(C)(C)C | 7.6% |
| CCn1ncc(Br)c1C(=O)Nc1ccc(F)cc1F | 2.8% |
| CCc1ccccc1NC(=O)CN1C(=O)C2CCCN2c2ncc(Cl)cc21 (stereo unspecified) | -1.2% |
| CC1=C(C)/C(=N/OC(=O)c2cccc([N+](=O)[O-])c2)C=CC1=O | 7.5% |
| Cc1ccccc1-n1c(SCC(=O)N2CCOCC2)nc(O)cc1=O | 3.4% |
| COc1cc(C(=O)N2CCN(C(=O)c3ccccc3)CC2)cc(OC)c1OC | -2.8% |
| CC(C)Cc1nnc(NC(=O)CC(=O)Nc2ccccc2C(=O)O)s1 | -4.8% |
| COc1ccc(CNC(=O)c2c(N)n(CCCN3CCOCC3)c3nc4ccccc4nc23)cc1 | 15.1% |
| CCSc1nccc(-c2nn(-c3ccc(C)cc3)ccc2=O)n1 | 29% |
| Cc1cccc(OCC(=O)NCCN2CCOCC2)c1 | 5.4% |
| COc1ccc2cc3c(N)c(C(=O)N4CCCC4)sc3nc2c1 | 3.4% |
| O=C(NCc1ccncc1)Nc1ccc(F)cc1 | 14.7% |
| COc1ccc(N2CCCCn3c2nc2c3c(=O)[nH]c(=O)n2C)cc1 | 3.8% |
| Cc1oc(C(=O)O)cc1COc1ccc2c(C)cc(=O)oc2c1 | -7.7% |
| CCCCS(=O)(=O)/C=C\C1C2C=CC(C2)C1S(=O)(=O)CCCC (stereo unspecified) | -14.4% |
| Cn1c(=NC(=O)CCl)sc2ccccc21 | 98.2% (active) |

| Compound | cytotoxicity |
| --- | --- |
| Cc1nc2ccc(C(=O)c3ccccc3)cc2[nH]1 | -6.6% |
| O=C(CCn1c(=O)sc2ccccc21)NCCN1CCOCC1 | 4.4% |
| O=C(N1CCOCC1)C12CC3CC(C1)CC(C(=O)N1CCOCC1)(C3)C2 | -17.8% |
| O=C(c1cccs1)N(Cc1ccco1)Cc1cc2ccccc2[nH]c1=O | -4.8% |
| Cc1ccccc1-n1cnc2cc(NCc3cccs3)ccc21 | 33.7% |
| CCc1c(C)nc2ncnn2c1NCCc1ccc(OC)cc1 | 61.9% (active) |
| Cc1cccn2c(=O)c3cc(C(=O)NC4CCCC4)c(=N)n(C4CCCC4)c3nc12 | 75% (active) |
| CN(C)c1nc(NS(=O)(=O)c2ccc(Cl)cc2)nc(N(C)C)n1 | 35.3% |
| O=S(=O)(c1ccccc1)N1CCN(S(=O)(=O)c2ccccc2)C1 | -4.1% |
| CCOC(=O)CSc1nc2c(c(=O)[nH]c(=O)n2C)n1C/C=C(/C)Cl | 12% |
| CCCC(C)C1C(C#N)=C(N)Oc2cc(C)oc(=O)c21 (stereo unspecified) | 0.8% |
| CCOc1cc(/C=N/n2cnnc2)cc(Br)c1O | 0.3% |
| CCOc1ccccc1NS(=O)(=O)c1ccc(Br)s1 | 20.7% |
| Cc1cc(C)n(/N=C\c2c(O)ccc3ccccc23)c(=O)c1C(N)=O | 0% |
| CCn1c(SCC(=O)c2cc(C)n(-c3ccc(C(=O)OC)cc3)c2C)nnc1-c1cccnc1 | 69.6% (active) |
| COC(=O)CSc1cc(C)nc(SC)n1 | -7.3% |
| CC(C)(C)N(Cc1ccccc1)C(=O)c1ccc2c(c1)OCCO2 | -6.6% |
| CCN(CC)C(=O)CN(C#N)c1nc(OC)nc(N(C)C)n1 | 5.3% |
| Cc1cc(NC(=O)COC(=O)c2ccc(NS(=O)(=O)c3ccc(C)c(C)c3)cc2)no1 | -8.8% |
| CCCC1=Nc2cc(C(=O)NCCCOC(C)C)ccc2Sc2ccccc21 | 6.2% |
| COc1ccc(OC)c(C2=Nn3c(nnc3-c3ccncc3)SC2)c1 | 2.2% |
| COc1ccccc1-c1nnc2sc(-c3ccc(N(C)C)cc3)nn12 | 33.1% |
| Cc1ncc(S(=O)(=O)c2ccc(Cl)cc2)c(-c2ccccc2)n1 | 18.2% |
| CC(C)(C)C(=O)/C(=C\c1ccc([N+](=O)[O-])cc1)n1cncn1 | 89% (active) |

| Compound | cytotoxicity |
| --- | --- |
| CCOCCCNC(=O)C1CCN(S(=O)(=O)N2CCCCC2)CC1 | 1.1% |
| CN(C)CCCN1c2ccccc2Sc2ccc(C(F)(F)F)cc21 | 54% (active) |
| CCOC(=O)c1[nH]c2c(c1C)C(=O)CC(c1ccc(F)cc1)C2 (stereo unspecified) | 70.2% (active) |
| COc1ccc(C(=O)n2c(-c3ccco3)nc3ccccc32)cc1 | 56.2% (active) |
| Cc1cccc2cc(CN(CCN3CCOCC3)C(=O)Nc3ccccc3F)c(=O)[nH]c12 | 13.6% |
| OCCN1CCN(CCCN2c3ccccc3Sc3ccc(C(F)(F)F)cc32)CC1 | 91.7% (active) |
| Cc1ccc(NC2=NCC(=O)N2Cc2ccccc2)c(C)c1 | -14.9% |
| COCc1cc(C)nc(SCC(=O)Nc2cccc(C)c2C)c1C#N | -2% |
| CCCCCCCCCCn1c2c(c(=N)c3c1CCC3)CCC2 | 38.3% |
| N=c1n(CCN2CCOCC2)c2ccccc2n1CC(=O)c1ccc(Cl)c(Cl)c1 | 80.5% (active) |
| COc1ccc(OC)c(C2CC(=O)c3c([nH]c(C(=O)OCC4CCCO4)c3C)C2)c1 (stereo unspecified) | -5.3% |
| Cc1nnc2sc(-c3cc4ccccc4o3)nn12 | 0.8% |
| CCOc1ccc(NC(=O)c2cnccn2)cc1 | -17% |
| CCOc1ccccc1C1CC(=O)Nc2cc3c(cc21)OCO3 (stereo unspecified) | 67.2% (active) |
| COC(=O)c1ccc(NC(=O)CSc2nc3cccnc3n2C)cc1 | -2.4% |
| COc1ccccc1-n1cnc2cc(NCc3cccs3)ccc21 | 60% (active) |
| CCOc1cc(C(=O)N2CCc3cc(OC)c(OC)cc3C2)ccc1OC(F)F | 59.3% (active) |
| Cc1ccc(Oc2cc(-n3nc(C)cc3C)ncn2)cc1 | -3.6% |
| Nc1nc(NCc2ccccc2)nc(-c2ccccc2)n1 | 12.3% |
| OC(c1cccnc1)c1cccs1 (stereo unspecified) | -4.7% |
| COC(=O)c1ccc(C(=O)OC)c(NC(=O)CSc2nc(-c3ccco3)cc(C(F)(F)F)n2)c1 | 5.6% |
| O=C(NCCCN1CCCC1=O)c1cccs1 | 1.9% |
| CCOc1ccc(NC(=O)CSc2nnc(C)n2CC2CCCO2)cc1 (stereo unspecified) | -2.7% |
| COc1ccc(-n2nnc3c(=O)n(C/C=C/c4ccccc4)cnc32)cc1 | -3.8% |
